# Laboratory results taken from PubChem BioAssay AID652115 (Broad Institute, 2013).
# Values joined by “and” are separate entries in the source; they are usually repeats but may differ in a detail not shown here. Equal entries are not always repeated. Hit rate of the full screen: of about 330,000 compounds, about 3,800 (1.2%) were called active. Shown is part of a subset that was picked to be rich in actives. Values without a mark were called inactive. Cut-off read from the data, not from the text of the source: active = inhibition above about 15%; inconclusive = no clear call, values can overlap the other calls; inactive = below that.
# Target: NAD-dependent protein deacylase sirtuin-5, mitochondrial (Homo sapiens) (UniProt Q9NXA8)
# Sequence (Q9NXA8 whole entry, looked up): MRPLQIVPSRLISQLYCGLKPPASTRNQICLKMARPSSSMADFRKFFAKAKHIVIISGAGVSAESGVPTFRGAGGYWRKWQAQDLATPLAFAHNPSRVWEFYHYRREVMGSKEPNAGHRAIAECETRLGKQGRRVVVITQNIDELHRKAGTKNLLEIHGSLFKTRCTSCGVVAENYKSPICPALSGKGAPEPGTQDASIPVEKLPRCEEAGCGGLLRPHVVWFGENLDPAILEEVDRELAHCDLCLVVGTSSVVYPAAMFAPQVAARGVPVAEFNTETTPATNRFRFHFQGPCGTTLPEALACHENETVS
# Test: SIRT5 desuccinylase inhibitors, primary screen, biochemical, fluorescence imaging, single point, set 5 (AID 652115)
# Details: Purified SirT5, succinyl-peptide AMC, trypsin-coupled fluorescence; at 15 µM; hits give high values
row,Structure (SMILES),inhibition
1,O=C(c1cccc(S(=O)(=O)N2CCCC2)c1)N(Cc1ccco1)C1CCS(=O)(=O)C1 (centres undefined),18.1% (active)
2,C/C=C/c1ccc(C2[C@H]3CNC[C@@H]2N3Cc2cccc(OC)c2)cc1 (some centres undefined),-2.37% and 0.748%
3,C[C@@H]1CN([C@@H](C)CO)C(=O)Cc2cc(NC(=O)Cc3ccccc3)ccc2O[C@@H]1CN(C)Cc1ccc(Oc2ccccc2)cc1,15.7% (active)
4,CCCN1[C@H](C(=O)N[C@H](C)c2ccccc2)[C@@H](CO)[C@@H]2Cn3c(ccc(-c4ccccc4)c3=O)[C@@H]21,-2.75%
5,CC(=O)N(C)C[C@H]1Oc2ncc(-c3cccc(F)c3)cc2C(=O)N([C@@H](C)CO)C[C@H]1C,25.3% (active)
6,C[C@@H]1CN([C@H](C)CO)C(=O)c2cc(NC(=O)Nc3ccc4c(c3)OCO4)ccc2O[C@@H](C)CCCCO[C@@H]1CN(C)Cc1ccc2c(c1)OCO2,15.3% (active)
7,CCNC(=O)C[C@H]1CC[C@@H]2[C@H](COC[C@H](O)CN2S(=O)(=O)c2ccc(Oc3ccccc3)cc2)O1,-0.497%
8,CS(=O)(=O)c1ccc2nc(NC(=O)c3ccc(Cl)nc3)sc2c1,2.94%
9,O=C(CN1CCOCC1)NCC[C@H]1CC[C@@H](NC(=O)Nc2ccc(Cl)cc2)[C@@H](CO)O1,2.34%
10,C[C@@H]1CN([C@@H](C)CO)C(=O)c2cccc(NC(=O)c3cnccn3)c2O[C@H]1CN(C)Cc1ccc(C(=O)O)cc1,-1.49%
11,Cc1cc2cc(CN(Cc3cccs3)Cc3nnnn3CC3CCCO3)c(=O)[nH]c2cc1C (centres undefined),-2.28%
12,COc1cc(OC)c(OC)cc1CN1CCN(C(=O)c2cccc3ccccc23)CC1,-1.16%
13,C[C@@H]1CN([C@@H](C)CO)C(=O)Cc2cc(NC(=O)Nc3cccc4ccccc34)ccc2O[C@H]1CN(C)CC1CCCCC1,-4.93%
14,C[C@@H]1CN([C@@H](C)CO)C(=O)c2cc(-c3cncnc3)cnc2O[C@H]1CN(C)Cc1cncnc1,4.33%
15,C[C@H](CO)N1C[C@H](C)[C@H](CN(C)C(=O)Nc2ccc(F)cc2)OCCCC[C@H](C)Oc2ccc(NC(=O)CCC(F)(F)F)cc2C1=O,-0.898%
16,C[C@H]1CN([C@@H](C)CO)C(=O)c2cc(-c3cccc(F)c3)cnc2O[C@@H]1CN(C)S(C)(=O)=O,0.285% and -8.78%
17,O=C(Nc1ccc(C(F)(F)F)cc1)N[C@@H]1CC[C@H](CC(=O)N2CCCCC2)O[C@H]1CO,-2.54%
18,CC(C)c1cn([C@H]2C[C@@H]3O[C@H](CO)CC[C@@H]3O[C@@H]2CCc2ccc(C#CC3CCCCC3)cc2)nn1,-3.82%
19,CN(C)C(=O)C[C@@H]1CC[C@@H](NC(=O)NC2CCCC2)[C@@H](CO)O1,1.11%
20,COCOCCn1cc(CN2CCS(=O)(=O)N(Cc3ccc(-c4cccc(N(C)C)c4)cc3)C(CC(C)C)C2=O)nn1 (centres undefined),-0.197%
21,O=C(C[C@@H]1CC[C@@H]2[C@H](COC[C@@H](O)CN2Cc2ccc(Cl)cc2)O1)NCc1ccccc1Cl,-1.3%
22,C[C@@H]1CN([C@H](C)CO)C(=O)Cc2cc(NC(=O)Nc3ccc(F)cc3)ccc2O[C@@H]1CN(C)Cc1ccc2c(c1)OCO2,32.7% (active)

row,Structure (SMILES),inhibition
1,COCC(=O)Nc1ccc2c(c1)OC[C@@H](C)N(C(=O)c1cnccn1)C[C@H](C)[C@H](OC)CN(C)C2=O,-3.74%
2,CC(C)(C)OC(=O)N[C@H](C(=O)OC(C)(C)C)c1ccc(Br)cc1,0.762%
3,Cc1noc(C)c1S(=O)(=O)N(C)C[C@H]1Oc2ccc(NC(=O)C3CC3)cc2C(=O)N([C@H](C)CO)C[C@@H]1C,20.9% (active)
4,CC=Cc1ccc2n(c1=O)C[C@@H]1[C@@H](CO)[C@H](C(=O)NC3CCCC3)[C@H]2N1C(=O)c1cnccn1 (mixture of isomers),-1.91%
5,COc1ccc(OC)c(CN2CCN(C(=O)CNC(=O)c3cc(C)cc(C)c3)CC2)c1,-1.91%
6,COCC(=O)Nc1ccc2c(c1)C(=O)N(C)[C@@H]1CC[C@@H](CC(=O)NCC(F)(F)F)O[C@H]1CO2,0.833%
7,O=C(CN1CCOCC1)N1CCCCN2[C@@H](CO)[C@H](c3ccc(-c4ccccc4)cc3)[C@@H]2C1,-2%
8,COc1ccc(-c2nc(N)ncc2-c2ccc(Cl)cc2)c(O)c1,-4.03%
9,C(=N\Nc1ccc2ccccc2n1)/c1ccc2c(c1)OCO2,15.4% (active)
10,Cc1noc(C)c1S(=O)(=O)N(C)C[C@H]1Oc2ccc(NC(=O)C3CCCCC3)cc2C(=O)N([C@H](C)CO)C[C@@H]1C,-3.3%
11,Cc1ccccc1-c1ccc(C2[C@@H]3CN(C(=O)C4CCCCC4)C[C@H]2N3)cc1 (some centres undefined),-6.18% and -1.65%
12,CCC(=O)N1C[C@@H](C)[C@H](OC)CN(C)C(=O)c2ccc(NC(=O)c3ccc(F)cc3)cc2OC[C@@H]1C,-5.95%
13,CN(C)Cc1cn(CC[C@H]2CC[C@H](NC(=O)Nc3ccccc3F)[C@@H](CO)O2)nn1,-13.2%
14,CCCNC(=O)C[C@H]1C[C@@H]2c3cc(NC(=O)NC4CCCC4)ccc3O[C@@H]2[C@@H](CO)O1,-4.3%
15,C[C@H](NC(=O)C[C@@H]1CC[C@H](NC(=O)CN2CCOCC2)[C@H](CO)O1)c1ccccc1,-3.17%
16,C[C@@H]1CN([C@H](C)CO)C(=O)c2cccc(NC(=O)Nc3ccccc3)c2O[C@@H]1CN(C)C(=O)NC1CCCCC1,3.35%
17,CO[C@H]1CN(C)C(=O)c2cc(NC(=O)Nc3ccccc3F)ccc2OC[C@H](C)N(C)C[C@H]1C,-12%
18,Cc1noc(C)c1S(=O)(=O)Nc1ccc2c(c1)C(=O)N([C@H](C)CO)C[C@H](C)[C@H](CN(C)C(=O)NC1CCCCC1)OCCCC[C@H](C)O2,0.076%
19,O=C(N[C@@H]1CC[C@@H](CC(=O)N2CCc3ccccc3C2)O[C@H]1CO)C1CC1,3.34%
20,CCN1/C(=C\c2ccc3ccccc3[n+]2CC)Sc2cc(C)ccc21,28.6% (active)
21,O=S1(=O)CC(N2CCN(CCO)CC2)CN1Cc1cn(Cc2ccc(Cl)cc2)nn1 (centres undefined),32.8% (active)
22,COc1ccc2c3c([nH]c2c1)[C@H](CO)N(C(=O)C1CCCCC1)CC31CCN(C(=O)c2ccncc2)CC1,-1.36%
